PMC7862700, “An all-to-all approach to the identification of sequence-specific readers for epigenetic DNA modifications on cytosine”

Key:
Experiment in all cases: DAPPL (digital affinity profiling via proximity ligation, sequencing); 10 mM Tris-HCl pH 7.5, 50 mM NaCl, 1 mM DTT, 4% glycerol, room temperature, 30 min; GST-TFs on glutathione beads, 16-mer random dsDNA library, 0.1% formaldehyde crosslink after washing; high values mean tight binding
Details in all cases: protein: recombinant; tags: N-terminal GST; dsDNA, one strand shown
ELK1 = target: T1, ELK1 (Homo sapiens, UniProt P19419 1-428)
T1 sequence: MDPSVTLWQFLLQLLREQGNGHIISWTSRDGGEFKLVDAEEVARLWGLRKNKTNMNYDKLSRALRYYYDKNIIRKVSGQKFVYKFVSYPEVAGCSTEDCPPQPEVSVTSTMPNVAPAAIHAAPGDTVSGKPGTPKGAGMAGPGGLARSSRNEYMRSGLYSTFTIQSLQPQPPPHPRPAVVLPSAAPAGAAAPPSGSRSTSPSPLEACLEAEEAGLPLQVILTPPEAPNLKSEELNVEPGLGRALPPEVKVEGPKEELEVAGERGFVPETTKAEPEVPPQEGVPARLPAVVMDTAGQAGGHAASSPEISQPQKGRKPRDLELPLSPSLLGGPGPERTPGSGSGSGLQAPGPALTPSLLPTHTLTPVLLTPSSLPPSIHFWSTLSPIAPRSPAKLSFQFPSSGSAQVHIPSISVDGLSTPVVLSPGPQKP
Summary of the method: (§1)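 Binding signal is each hexamer's read frequency for a factor divided by its frequency in the tag-only sample. The factors were GST-fused human transcription factors from yeast, captured on glutathione beads, DNA-barcoded and pooled with that sample. Pools were incubated with 200 nmole of a random double-stranded 16-mer DNA library in Tris/NaCl/DTT/glycerol buffer at room temperature for 30 min, then washed, crosslinked with 0.1% formaldehyde, proximity-ligated with BsaI/T4 ligase (1 h, 37 °C), PCR-amplified and sequenced on an Illumina NextSeq500.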

EHF = target: T2, EHF (Homo sapiens, UniProt Q9NZC4 1-300)
T2 sequence: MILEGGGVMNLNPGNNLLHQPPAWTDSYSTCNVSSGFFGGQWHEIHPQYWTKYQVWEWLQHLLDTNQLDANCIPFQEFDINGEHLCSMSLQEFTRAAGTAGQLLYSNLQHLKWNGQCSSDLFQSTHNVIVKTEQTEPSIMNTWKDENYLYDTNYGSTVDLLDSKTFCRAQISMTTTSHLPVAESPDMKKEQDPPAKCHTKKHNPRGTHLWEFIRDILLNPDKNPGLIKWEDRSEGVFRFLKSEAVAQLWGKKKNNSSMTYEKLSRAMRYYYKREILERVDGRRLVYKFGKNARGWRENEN
Summary of the method: as §1

SPIC = target: T3, SPIC (Homo sapiens, UniProt Q8N5J4 1-248)
T3 sequence: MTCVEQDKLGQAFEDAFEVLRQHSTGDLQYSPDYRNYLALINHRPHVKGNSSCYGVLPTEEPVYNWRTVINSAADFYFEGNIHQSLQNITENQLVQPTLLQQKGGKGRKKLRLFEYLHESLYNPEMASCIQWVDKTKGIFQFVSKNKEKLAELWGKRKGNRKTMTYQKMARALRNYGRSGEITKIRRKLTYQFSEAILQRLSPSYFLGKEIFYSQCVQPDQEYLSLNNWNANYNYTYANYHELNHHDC
Summary of the method: as §1

ELK4 = target: T4, ELK4 (Homo sapiens, UniProt P28324-2 1-405)
T4 sequence: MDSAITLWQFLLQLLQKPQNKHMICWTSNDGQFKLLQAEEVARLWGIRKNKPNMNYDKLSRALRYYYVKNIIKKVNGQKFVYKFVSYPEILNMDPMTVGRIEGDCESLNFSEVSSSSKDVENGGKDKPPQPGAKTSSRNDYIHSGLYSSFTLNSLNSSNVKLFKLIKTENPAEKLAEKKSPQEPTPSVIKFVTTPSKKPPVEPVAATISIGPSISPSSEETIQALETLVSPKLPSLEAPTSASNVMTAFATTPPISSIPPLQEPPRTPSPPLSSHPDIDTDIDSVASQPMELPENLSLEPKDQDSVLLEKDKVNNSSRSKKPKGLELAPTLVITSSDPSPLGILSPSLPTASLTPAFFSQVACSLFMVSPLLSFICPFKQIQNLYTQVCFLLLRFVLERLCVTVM
Summary of the method: as §1

ELF3 = target: T5, ELF3 (Homo sapiens, UniProt P78545 1-371)
T5 sequence: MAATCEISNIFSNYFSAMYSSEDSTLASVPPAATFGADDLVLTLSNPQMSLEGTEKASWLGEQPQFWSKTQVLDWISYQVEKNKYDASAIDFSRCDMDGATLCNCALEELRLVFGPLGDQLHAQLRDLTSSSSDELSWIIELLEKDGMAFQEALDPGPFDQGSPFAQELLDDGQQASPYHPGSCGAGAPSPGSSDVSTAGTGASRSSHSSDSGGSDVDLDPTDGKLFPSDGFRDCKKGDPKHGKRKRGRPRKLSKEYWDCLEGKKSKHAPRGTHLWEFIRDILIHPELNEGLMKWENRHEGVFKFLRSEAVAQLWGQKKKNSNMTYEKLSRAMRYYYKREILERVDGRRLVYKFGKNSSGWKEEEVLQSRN
Summary of the method: as §1

GABPA = target: T6, GABPA (Homo sapiens, UniProt Q06546 1-454)
T6 sequence: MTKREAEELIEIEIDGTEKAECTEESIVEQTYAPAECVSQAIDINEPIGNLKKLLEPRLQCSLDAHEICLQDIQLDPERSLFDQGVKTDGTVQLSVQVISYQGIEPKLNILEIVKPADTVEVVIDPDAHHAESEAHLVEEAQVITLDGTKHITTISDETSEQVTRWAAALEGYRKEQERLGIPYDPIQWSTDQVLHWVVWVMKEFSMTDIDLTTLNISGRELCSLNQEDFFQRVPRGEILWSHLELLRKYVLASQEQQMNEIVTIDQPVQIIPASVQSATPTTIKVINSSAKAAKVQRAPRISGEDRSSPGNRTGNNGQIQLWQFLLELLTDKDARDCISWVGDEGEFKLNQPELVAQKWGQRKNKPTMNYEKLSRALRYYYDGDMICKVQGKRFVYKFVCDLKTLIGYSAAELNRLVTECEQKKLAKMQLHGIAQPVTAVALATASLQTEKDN
Summary of the method: as §1

ELK3 = target: T7, ELK3 (Homo sapiens, UniProt P41970 1-407)
T7 sequence: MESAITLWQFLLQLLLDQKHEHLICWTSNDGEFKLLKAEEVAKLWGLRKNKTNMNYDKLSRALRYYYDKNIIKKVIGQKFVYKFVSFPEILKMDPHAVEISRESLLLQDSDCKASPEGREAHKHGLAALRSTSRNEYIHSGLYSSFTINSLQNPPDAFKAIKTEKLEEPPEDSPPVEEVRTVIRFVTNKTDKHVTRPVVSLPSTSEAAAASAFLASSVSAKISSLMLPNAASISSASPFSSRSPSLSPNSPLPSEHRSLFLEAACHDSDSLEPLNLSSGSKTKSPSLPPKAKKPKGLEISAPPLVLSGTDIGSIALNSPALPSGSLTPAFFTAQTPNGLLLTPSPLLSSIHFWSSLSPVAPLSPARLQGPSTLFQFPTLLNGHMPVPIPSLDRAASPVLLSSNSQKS
Summary of the method: as §1

FEV = target: T8, FEV (Homo sapiens, UniProt Q99581 1-238)
T8 sequence: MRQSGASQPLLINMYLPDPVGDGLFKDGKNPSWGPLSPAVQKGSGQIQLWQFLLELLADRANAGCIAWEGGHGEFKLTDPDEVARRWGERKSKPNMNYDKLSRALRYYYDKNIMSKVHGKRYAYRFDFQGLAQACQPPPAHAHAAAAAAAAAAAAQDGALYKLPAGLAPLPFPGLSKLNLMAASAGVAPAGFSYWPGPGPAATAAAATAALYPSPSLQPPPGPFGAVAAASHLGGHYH
Summary of the method: as §1

ELF4 = ELF4 (Homo sapiens, UniProt Q99607 1-663)
Sequence of ELF4 (Q99607 whole entry): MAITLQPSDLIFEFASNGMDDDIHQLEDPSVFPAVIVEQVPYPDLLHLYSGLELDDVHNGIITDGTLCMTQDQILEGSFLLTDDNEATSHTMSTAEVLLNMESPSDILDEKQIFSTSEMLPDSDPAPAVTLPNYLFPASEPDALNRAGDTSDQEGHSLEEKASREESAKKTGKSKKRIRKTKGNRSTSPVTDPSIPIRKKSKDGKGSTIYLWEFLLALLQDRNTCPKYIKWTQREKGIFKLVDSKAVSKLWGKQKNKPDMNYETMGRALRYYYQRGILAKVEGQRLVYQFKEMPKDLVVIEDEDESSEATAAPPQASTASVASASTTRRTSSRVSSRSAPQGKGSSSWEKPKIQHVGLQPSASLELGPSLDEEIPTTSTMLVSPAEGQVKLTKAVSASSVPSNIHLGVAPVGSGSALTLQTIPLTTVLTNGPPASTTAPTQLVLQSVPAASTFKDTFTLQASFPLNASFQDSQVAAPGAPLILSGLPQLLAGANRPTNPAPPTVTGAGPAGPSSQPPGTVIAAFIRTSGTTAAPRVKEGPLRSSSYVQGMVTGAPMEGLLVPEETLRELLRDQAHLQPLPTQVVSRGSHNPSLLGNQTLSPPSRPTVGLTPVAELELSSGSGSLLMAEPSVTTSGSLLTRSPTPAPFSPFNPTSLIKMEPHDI
Summary of the method: as §1

ETV6 = ETV6 (Homo sapiens, UniProt P41212 1-452)
Sequence of ETV6 (P41212 whole entry): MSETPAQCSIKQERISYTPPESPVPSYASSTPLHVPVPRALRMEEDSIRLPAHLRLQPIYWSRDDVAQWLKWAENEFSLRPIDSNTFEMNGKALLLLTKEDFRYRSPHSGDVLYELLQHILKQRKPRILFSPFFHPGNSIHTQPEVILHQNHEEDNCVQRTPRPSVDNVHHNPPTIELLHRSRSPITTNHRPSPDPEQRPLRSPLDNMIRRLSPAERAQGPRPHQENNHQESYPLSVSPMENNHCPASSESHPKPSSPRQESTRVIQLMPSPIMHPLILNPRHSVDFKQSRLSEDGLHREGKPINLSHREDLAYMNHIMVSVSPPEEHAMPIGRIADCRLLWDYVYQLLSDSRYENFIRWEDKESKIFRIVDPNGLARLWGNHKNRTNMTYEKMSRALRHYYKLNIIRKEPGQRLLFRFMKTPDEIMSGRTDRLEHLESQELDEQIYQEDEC
Summary of the method: as §1

| Sequence | binding signal (ELK1) | binding signal (EHF) | binding signal (SPIC) | binding signal (ELK4) | binding signal (ELF3) | binding signal (GABPA) | binding signal (ELK3) | binding signal (FEV) | binding signal (ELF4) | binding signal (ETV6) |
| --- | --- | --- | --- | --- | --- | --- | --- | --- | --- | --- |
| TGGTGA | 1.04 fold enrichment (6-mer frequency, TF over GST control) | 1.09 fold enrichment (6-mer frequency, TF over GST control) | 1.02 fold enrichment (6-mer frequency, TF over GST control) | 1.04 fold enrichment (6-mer frequency, TF over GST control) | 1.03 fold enrichment (6-mer frequency, TF over GST control) |  |  |  |  |  |
| GCGCCG |  |  | 1.1 fold enrichment (6-mer frequency, TF over GST control) | 1.03 fold enrichment (6-mer frequency, TF over GST control) |  | 1.03 fold enrichment (6-mer frequency, TF over GST control) | 1.02 fold enrichment (6-mer frequency, TF over GST control) | 1.05 fold enrichment (6-mer frequency, TF over GST control) | 1.03 fold enrichment (6-mer frequency, TF over GST control) | 1.05 fold enrichment (6-mer frequency, TF over GST control) |
